In the library only some 27% were active in any assay of this set; here they are far more common.
CYP2C9 inh: blockers of cytochrome P450 2C9 activity – biochemical, luminescence, ADME assay, primary screen; 96,000 tested, 20% active; P11712; inhibition, % at 5 µM; CYP2C9 Supersomes, luciferin-H conversion;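 active = blocking of liver enzyme CYP2C9 beyond about 50% at 5 µM, limit read from the data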
sEH act: soluble epoxide hydrolase activators, primary screen, biochemical, human sEH. purified human sEH enzymatic activity, activator screen. activation, % at 2 µM. 91,000 tested, 0.04% active. AID 717, 2007; in the data active = activation above about 37%
sEH inhibitor: soluble epoxide hydrolase inhibitors, primary screen, biochemical, human sEH | Bifunctional epoxide hydrolase 2 (Homo sapiens), P34913 | recombinant human sEH enzymatic activity assay | inhibition, % at 2 µM | 91,000 tested, 0.34% active; in the data active = inhibition above about 80%
CYP2C19 act: human CYP2C19 activators, primary screen, biochemical, luminescence. recombinant CYP2C19, luciferin-H EGE luminescence; stronger effect = higher value; 0 = fully inhibited enzyme, 1 = untreated enzyme. Cytochrome P450 2C19 (Homo sapiens), P33261. activation factor at 5 µM. 96,000 tested, under 10 active;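 active = activation factor of at least 2 at 5 µM in the primary screen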
Target sequence (P33261 whole entry, looked up): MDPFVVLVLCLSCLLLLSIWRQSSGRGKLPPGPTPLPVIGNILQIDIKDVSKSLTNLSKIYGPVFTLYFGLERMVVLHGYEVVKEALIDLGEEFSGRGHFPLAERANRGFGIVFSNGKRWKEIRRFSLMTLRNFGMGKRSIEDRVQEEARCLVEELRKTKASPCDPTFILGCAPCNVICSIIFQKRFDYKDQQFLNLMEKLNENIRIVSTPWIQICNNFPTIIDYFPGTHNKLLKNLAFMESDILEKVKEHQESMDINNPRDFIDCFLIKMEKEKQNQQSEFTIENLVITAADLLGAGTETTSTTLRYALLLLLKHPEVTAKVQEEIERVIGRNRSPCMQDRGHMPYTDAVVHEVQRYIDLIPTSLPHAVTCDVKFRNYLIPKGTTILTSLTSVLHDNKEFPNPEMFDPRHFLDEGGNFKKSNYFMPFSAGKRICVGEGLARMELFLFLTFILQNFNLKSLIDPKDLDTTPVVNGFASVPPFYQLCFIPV
CYP2C19 inh: blockers of cytochrome P450 2C19 activity – biochemical, luminescence, ADME assay, primary screen. AID 778, 2007. P33261. 96,000 tested, 21% active. CYP2C19 Supersomes, luciferin-H EGE luminescence, 30 min. inhibition, % at 5 µM;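 active = CYP2C19 inhibition above a set limit at 5 µM in the primary screen, cut at about 50% in these data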
CYP2C9 activ: human CYP2C9 activators, primary screen, biochemical, luminescence; Cytochrome P450 2C9 (Homo sapiens), P11712; recombinant CYP2C9, luciferin-H conversion; stronger effect = higher value; factor 1 = untreated enzyme, 0 = blocked; activation factor at 5 µM; 96,000 tested, 1.4% active; AID 1024, 2008;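 active = activation factor of 2 or more for CYP2C9 at a 5 µM dose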
Hits are given with their value; - = inactive; . = no result shown.

SMILES	CYP2C9 inh	sEH act	sEH inhibitor	CYP2C19 act	CYP2C19 inh	CYP2C9 activ
COc1ccc(CN2C(=O)CS(=O)CC2=O)cc1OC	-	-	-	-	-	-
O=C(c1sc2ccccc2c1Cl)N(Cc1ccccc1Cl)C1CCS(=O)(=O)C1 (stereo not drawn)	85	-	-	-	-	-
O=C(c1oc(=O)c2ccccc2c1-c1ccccc1)N1CCOCC1	-	.	.	-	-	-
CCNC(=O)CSc1nnc(-c2ccccc2)n1-c1ccc(OCC)cc1	60	-	-	-	-	-
Cc1ccccc1N1C(S)=C(C#N)C(=O)NC1c1cccs1 (stereo not drawn)	-	-	-	-	-	-
CCOC(=O)NC(NCC(O)c1ccccc1)(C(F)(F)F)C(F)(F)F (stereo not drawn)	-	-	-	-	65	-
COc1cccc(C2=NOC(C(=O)N3CCN(Cc4ccccc4)CC3)C2)c1OC (stereo not drawn)	-	-	-	-	-	2.1
CCCCNc1nnc(SCC(=O)N2CCN(S(=O)(=O)c3ccc4ccccc4c3)CC2)s1	87	-	-	-	79	-
CN(c1ccccc1)c1nc(-n2ccnc2)nc(-n2ccnc2)n1	-	-	-	-	78.9	-
Brc1ccc(-c2cnc(-c3cccs3)o2)cc1	59	-	-	-	-	-
N#Cc1cc2cc3c(cc2nc1N1CCOCC1)OCO3	-	-	-	-	55	-
O=C(Nc1c(Cl)cccc1Cl)c1cc(=O)n(Cc2ccccc2)c(=O)[nH]1	-	-	-	-	-	-
COc1ccc(OC)c(C2c3c(oc4ccccc4c3=O)C(=O)N2CCCN(C)C)c1 (stereo not drawn)	-	-	-	-	-	-
Cc1ccc(C)c(SCC(=O)NCc2ccco2)c1	-	-	-	-	-	-
CCN1CCN(CCNC(=O)C2CCCN(Cc3nc(-c4cccc(Cl)c4)oc3C)C2)CC1 (stereo not drawn)	-	.	.	-	-	-
N#C/C(=C/c1ccc(N2CCCC2)c([N+](=O)[O-])c1)c1nc2ccccc2[nH]1	58	-	-	-	73	-
Cc1cccc(Cn2c(=O)n(Cc3ccco3)c(=O)c3ccccc32)c1	62	-	-	-	-	-
CCC(=O)c1ccc(OCC(=O)Nc2nn3cnnc3s2)cc1	84	-	-	-	-	-
O=C(OCC(=O)N1CCN(C(=O)c2ccco2)CC1)c1sc2ccccc2c1Cl	-	-	-	-	-	-
CCOc1ccccc1N(CC(=O)Nc1cccnc1)S(C)(=O)=O	-	-	-	-	-	-
COC(=O)c1cn(CCOc2ccccc2OC)c2ccccc12	.	-	-	.	.	.
Nc1cc(-c2ccc(Cl)cc2)nn1S(=O)(=O)c1cccc2nsnc12	86	-	-	-	94	-
CCOC(=O)N1CCC(NC(=O)C2CCCN(Cc3nc(-c4cccc(Cl)c4)oc3C)C2)CC1 (stereo not drawn)	53.9	-	-	-	67.1	-
COc1cc(-c2nnc(SCC(=O)N(Cc3ccccc3)C(C)(C)C)o2)cc(OC)c1OC	-	-	-	-	85	-
O=C1c2ccccc2C(Nc2ccc(S(=O)(=O)N3CCOCC3)cc2)N1Cc1ccco1 (stereo not drawn)	60	-	-	-	-	-
SMILES	CYP2C9 inh	sEH act	sEH inhibitor	CYP2C19 act	CYP2C19 inh	CYP2C9 activ
COc1ccc(Cc2nnc3c4cnn(C)c4ncn23)cc1	-	-	-	-	-	-
COc1ccc(C)cc1S(=O)(=O)N1CCC(C)CC1	-	-	-	-	-	-
N#C/C(=C\c1cc(Cl)ccc1O)C(=O)NC1CCCCC1	61	-	-	-	-	-
CC1CN(S(=O)(=O)c2cccc(C(=O)OCC(=O)c3cccs3)c2)CC(C)O1 (stereo not drawn)	-	-	-	-	-	-
CC(C)N1C(=O)CCC1C(=O)N1CCCc2ccccc21 (stereo not drawn)	-	.	.	-	-	-
Cc1ccc(-n2ncc3c(=O)n(CC(=O)NCC4CCCO4)cnc32)cc1 (stereo not drawn)	-	-	-	-	-	-
Cc1c(Cl)ccc2c1NC(=O)[C@]21N[C@@H](Cc2ccccc2)[C@H]2C(=O)N(c3ccc(F)cc3)C(=O)[C@H]21	-	-	-	-	-	-
Cc1cc(N2CCN(c3ccccc3)CC2)nc(N)n1	.	-	-	.	.	.
Cc1ccc(N(CCCCN2C(=O)c3ccccc3C2=O)C(=O)c2cccc([N+](=O)[O-])c2)cc1	61.0	-	-	-	64.3	-
O=C(NC1CCCCC1)c1ccc(CNc2ccccc2)o1	58.1	-	-	-	62.0	-
CCOC(=O)Nc1sc2c(c1C(=O)OCC)CCC2	-	-	-	-	-	-
O/N=C(\COc1ccccc1O)c1ccccc1	-	-	-	-	92.8	-
Cc1cccc(C)c1NC(=O)Cn1cnc2c(=O)n(C)c(=O)n(C)c21	-	-	-	-	-	-
O=C(CSc1nnnn1-c1ccc(O)cc1)Nc1cccc(S(=O)(=O)N2CCCC2)c1	-	-	-	-	93	-
CCOc1cc(NC(=O)C2CCCCC2)c(OCC)cc1NC(=O)c1ccco1	-	-	-	-	-	-
CCOC(=O)c1[nH]c(=O)[nH]c1CSc1nc(C)cc(C)n1	-	-	-	-	-	-
CC1CCCCN1C(=O)CSc1nnc(-c2ccco2)n1CC1CCCO1 (stereo not drawn)	-	-	-	-	83	-
C=CCn1c(SCC(=O)C(C)(C)C)nnc1-c1ccccn1	.	-	-	.	.	.
CCOC(=O)N1CCN(C(=O)CSc2nnc(-c3ccc(Cl)s3)o2)CC1	-	-	-	-	-	-
CC1(C)NC(=O)N(CC(O)COc2ccccc2C(=O)Nc2ccccc2)C1=O (stereo not drawn)	-	.	.	-	-	-
O=C(Nc1nccs1)C1Cc2ccccc2CN1S(=O)(=O)c1ccc(F)cc1 (stereo not drawn)	-	-	-	-	60.9	-
COc1ccc(-c2nnn(CC(=O)N(Cc3ccccc3Cl)C(C(=O)NCC3CCCO3)c3ccco3)n2)cc1OC (stereo not drawn)	92.4	-	-	-	-	-
CCOc1ccc(-c2n[nH]c(C)c2Oc2ccc(OC)cc2)c(O)c1	99	-	-	-	100	-
Cc1ccccc1NS(=O)(=O)c1cc(S(C)(=O)=O)ccc1Cl	-	-	-	-	-	-
COC(=O)c1ccc2c(=O)n(CCCCCC(=O)NCc3ccc4c(c3)OCO4)c(=O)[nH]c2c1	51.9	-	-	-	-	-
SMILES	CYP2C9 inh	sEH act	sEH inhibitor	CYP2C19 act	CYP2C19 inh	CYP2C9 activ
CC(=O)N1c2c(ccc3ccccc23)C(C)CC12CCCCC2 (stereo not drawn)	93.3	-	-	-	98.0	-
COCCCNC(=O)CN1CCN(Cc2ccc(Cl)cc2)C1=O	-	-	-	-	-	-
O=C(Nc1ccc(Cl)cc1)C1CCCN(S(=O)(=O)c2cnc[nH]2)C1 (stereo not drawn)	87.9	.	.	-	89.7	-
COc1cc(C(=O)COC(=O)Cc2cnc3sccn23)cc(OC)c1OC	-	.	.	-	-	-
CCc1ccc(S(=O)(=O)NCc2cn3ccccc3n2)s1	-	-	-	-	85.8	-
O=C(COc1ccccc1)Nc1ccc(CSc2ccccc2)cc1	-	-	-	-	-	-
CCn1nnc(NC(=O)c2cc3ccccc3o2)n1	-	-	-	-	-	-
